Where “and” joins values, the source holds several entries; their conditions need not be identical. Identical values can stand only once. Among all 5,500 compounds or so, about 2,000 (36%) were called active. Another 18% or so got no clear call; they are omitted. Cut-off read from the data, not from the text of the source: active = normalized growth mostly below about 0.91 (no sharp cut-off); inconclusive = no clear call, values can overlap the other calls; inactive = mostly above about 0.92. This is one part of the list.
Test: chemical genetic growth profiling, strain panel (AID 1159580);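 note: tested at 20 µM; growth read once vehicle control cultures reached saturation at 30 °C; 1 = growth at the plate median or of vehicle wells; lower values mean less growth of the strain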
Conditions: growth OD

Measured: normalized growth

Nc1ccc(C(=O)O)c(O)c1
inactive: S. cerevisiae deletion strains, locus YKL009W, strain mrt4, hits give low values 1 | S. cerevisiae deletion strains, locus YKL068W, hits give low values 0.999 | S. cerevisiae deletion strains, locus YKL085W, strain MDH1 (second series), hits give low values 0.995 | S. cerevisiae deletion strains, locus YKL085W, strain MDH1, hits give low values 0.995 | S. cerevisiae deletion strains, locus YKL160W, strain elf1, hits give low values 0.947 | S. cerevisiae deletion strains, locus YKL190W, strain CNB1, hits give low values 1.01 | S. cerevisiae deletion strains, locus YKR001C, strain vps1, hits give low values 0.992 | S. cerevisiae deletion strains, locus YKR026C, strain gcn3, hits give low values 0.994 | S. cerevisiae deletion strains, locus YKR091W, strain srl3, hits give low values 0.989 | S. cerevisiae deletion strains, locus YLL001W, strain dnm1, hits give low values 0.924 | S. cerevisiae deletion strains, locus YLL026W, hits give low values 1 | S. cerevisiae deletion strains, locus YLL041C, strain sdh2, hits give low values 0.992 | S. cerevisiae deletion strains, locus YLR027C, strain aat2, hits give low values 1 | S. cerevisiae deletion strains, locus YLR039C, strain RIC1, hits give low values 1.02 | S. cerevisiae deletion strains, locus YLR058C, strain SHM2, hits give low values 1.01 | S. cerevisiae deletion strains, locus YLR102C, strain apc9, hits give low values 0.998 | S. cerevisiae deletion strains, locus YLR113W, strain HOG1, hits give low values 1.03 and 1.02 | S. cerevisiae deletion strains, locus YLR221C, strain rsa3, hits give low values 0.968 | S. cerevisiae deletion strains, locus YLR258W, strain gsy2, hits give low values 1.01 | S. cerevisiae deletion strains, locus YLR262C, strain YPT6 (second series), hits give low values 0.961 | S. cerevisiae deletion strains, locus YLR262C, strain YPT6, hits give low values 1.06 | S. cerevisiae deletion strains, locus YLR268W, strain sec22, hits give low values 0.99 | S. cerevisiae deletion strains, locus YLR320W, strain mms22, hits give low values 0.954 | S. cerevisiae deletion strains, locus YLR330W, strain CHS5, hits give low values 1.01 | S. cerevisiae deletion strains, locus YLR342W, strain FKS1 (second series), hits give low values 1.04 | S. cerevisiae deletion strains, locus YLR342W, strain FKS1, hits give low values 0.997 | S. cerevisiae deletion strains, locus YLR357W, strain rsc2, hits give low values 0.955 | S. cerevisiae deletion strains, locus YLR370C, strain arc18, hits give low values 0.995 | S. cerevisiae deletion strains, locus YLR371W, strain rom2, hits give low values 0.997 | S. cerevisiae deletion strains, locus YLR384C, strain iki3, hits give low values 0.994 | S. cerevisiae deletion strains, locus YLR418C, strain cdc73, hits give low values 0.996 | S. cerevisiae deletion strains, locus YML016C, strain PPZ1, hits give low values 1.01 | S. cerevisiae deletion strains, locus YML032C, strain rad52, hits give low values 1 | S. cerevisiae deletion strains, locus YML120C, strain ndi1, hits give low values 0.978 | S. cerevisiae deletion strains, locus YML124C, strain tub3, hits give low values 0.996 | S. cerevisiae deletion strains, locus YMR058W, strain fet3, hits give low values 0.995 | S. cerevisiae deletion strains, locus YMR078C, strain ctf18, hits give low values 1 | S. cerevisiae deletion strains, locus YMR125W, strain sto1, hits give low values 0.945 | S. cerevisiae deletion strains, locus YMR129W, hits give low values 0.999 | S. cerevisiae deletion strains, locus YMR205C, strain PFK2, hits give low values 0.939 | S. cerevisiae deletion strains, locus YMR223W, strain ubp8, hits give low values 1 | S. cerevisiae deletion strains, locus YMR231W, strain pep5, hits give low values 0.985 | S. cerevisiae deletion strains, locus YMR263W, strain SAP30, hits give low values 1 | S. cerevisiae deletion strains, locus YMR307W, strain GAS1, hits give low values 0.991 | S. cerevisiae deletion strains, locus YNL067W, strain RPL9B, hits give low values 1.01 | S. cerevisiae deletion strains, locus YNL071W, strain lat1, hits give low values 0.986 | S. cerevisiae deletion strains, locus YNL153C, strain GIM3, hits give low values 0.998 | S. cerevisiae deletion strains, locus YNL183C, strain NPR1, hits give low values 0.959 and 0.981 | S. cerevisiae deletion strains, locus YNL209W, strain ssb2, hits give low values 0.997 | S. cerevisiae deletion strains, locus YNL233W, strain BNI4, hits give low values 0.998 | S. cerevisiae deletion strains, locus YNL248C, strain rpa49, hits give low values 0.967 | S. cerevisiae deletion strains, locus YNL250W, strain rad50, hits give low values 1 | S. cerevisiae deletion strains, locus YNL271C, strain bni1, hits give low values 0.985 | S. cerevisiae deletion strains, locus YNL298W, strain CLA4, hits give low values 0.989 | S. cerevisiae deletion strains, locus YNL307C, strain MCK1, hits give low values 1 | S. cerevisiae deletion strains, locus YNL322C, strain KRE1 (second series), hits give low values 0.977 | S. cerevisiae deletion strains, locus YNL322C, strain KRE1, hits give low values 1.01 | S. cerevisiae deletion strains, locus YNR049C, strain mso1, hits give low values 0.994 | S. cerevisiae deletion strains, locus YNR052C, strain pop2, hits give low values 0.998 | S. cerevisiae deletion strains, locus YOL006C, strain TOP1, hits give low values 1.04 | S. cerevisiae deletion strains, locus YOL012C, strain htz1 0.886 | S. cerevisiae deletion strains, locus YOL147C, strain pex11, hits give low values 0.999 | S. cerevisiae deletion strains, locus YOR001W, strain rrp6, hits give low values 1.04 | S. cerevisiae deletion strains, locus YOR061W, strain CKA2, hits give low values 1.01 | S. cerevisiae deletion strains, locus YOR069W, strain VPS5, hits give low values 1.01 | S. cerevisiae deletion strains, locus YOR070C, strain gyp1, hits give low values 0.995 | S. cerevisiae deletion strains, locus YOR080W, strain dia2, hits give low values 1 | S. cerevisiae deletion strains, locus YOR083W, strain WHI5, hits give low values 0.945 | S. cerevisiae deletion strains, locus YOR106W, strain vam3, hits give low values 0.999 | S. cerevisiae deletion strains, locus YOR136W, strain idh2, hits give low values 0.992 | S. cerevisiae deletion strains, locus YOR144C, strain elg1, hits give low values 0.996 | S. cerevisiae deletion strains, locus YOR184W, strain ser1, hits give low values 0.997 | S. cerevisiae deletion strains, locus YOR231W, strain MKK1, hits give low values 1.01 and 1.04 | S. cerevisiae deletion strains, locus YOR265W, strain rbl2, hits give low values 0.997 | S. cerevisiae deletion strains, locus YOR270C, strain vph1, hits give low values 0.987 | S. cerevisiae deletion strains, locus YOR290C, strain snf2, hits give low values 0.963 | S. cerevisiae deletion strains, locus YOR316C, strain cot1, hits give low values 0.997 | S. cerevisiae deletion strains, locus YPL051W, strain arl3, hits give low values 0.979 | S. cerevisiae deletion strains, locus YPL055C, strain LGE1, hits give low values 1.01 | S. cerevisiae deletion strains, locus YPL078C, strain atp4, hits give low values 0.946 | S. cerevisiae deletion strains, locus YPL106C, strain sse1, hits give low values 0.968 | S. cerevisiae deletion strains, locus YPL240C, strain hsp82, hits give low values 0.991 | S. cerevisiae deletion strains, locus YPL241C, strain CIN2, hits give low values 1.01 | S. cerevisiae deletion strains, locus YPL256C, strain CLN2, hits give low values 1.03 and 1.04 | S. cerevisiae deletion strains, locus YPR119W, strain clb2, hits give low values 0.998 | S. cerevisiae deletion strains, locus YPR141C, strain kar3, hits give low values 0.999 | S. cerevisiae deletion strains, locus YPR163C, strain tif3, hits give low values 0.99 | S. cerevisiae deletion strains, locus YPR167C, strain met16, hits give low values 1.01 | S. cerevisiae deletion strains, strain wtn01, hits give low values 0.984 | S. cerevisiae strains, strain wild type, hits give low values 1.01

— PubChem BioAssay AID1159580 (chemical genetic matrix, 2015)
